The target in the first assay is WNT16. In words: pooled miR-30 sensor sort-seq; sequence = guide strand. Conditions: shRNA.
The sequence TAACAGTTGAAACTGATCTGTG gave a sensor-assay potency score (higher = more potent) of 0.0469. Same read-out and setting: the figure for TTCTTTGTCACTAAACATCTGT is -0.0723.

The sequence TTAACTTTTCAACATCTTCTAT yielded a sensor-assay potency score (higher = more potent) of -0.546.

In another assay the target is WNT4. The assay is described as above. As to conditions: shRNA.
The sequence TTGAACTGTGCGTTGCGTGGCA yielded a sensor-assay potency score (higher = more potent) of 0.0724. Still for that read-out and setting: the same measure for TCGAGTGTGGAGCAGTTCCAGC: -1.25; for TACACCAGGTCCTCATCTGTGT: -0.668; for ATGACTTCCAGGTTCCGCTTGC: -0.442. On the same count and under the same terms, the figure for TTTCTCGCACGTCTCCTCCTCT is -0.548. For the sequence TTGTCAGAGCATCCTGACCACT, the sensor-assay potency score (higher = more potent) was -1.18. The sequence TTGGACGTCTTGTTGCATGTGC yielded a sensor-assay potency score (higher = more potent) of 0.653. In turn, TGGAATTTGCAGCTGCAGCGTT displayed a sensor-assay potency score (higher = more potent) of -0.943. Same read-out and setting: the same measure for TGCACTGTCCTGTCACAGCCGC: -1.01; for TTGCGTGGCACCAGTGCCCTGG: -0.464.

On to AAGGAGTCGAGTGTGGAGCAGT, for which the sensor-assay potency score (higher = more potent) was -0.667. Still for that read-out and setting: the figure for TTGCACATCTGCACCTGCCTCT is 0.262.

The next assay deals with WRAP73. Described as above. Conditions: shRNA.
TTATACACCACTATCTTGGGAT had a sensor-assay potency score (higher = more potent) of 0.881.

TTTCGGGTTTGCTCTGTCGGTA registered a sensor-assay potency score (higher = more potent) of -0.96. On the same count and under the same terms, the figure for TATTTACTCTCTGAGCTCGGGA is -0.387; for TAATCTTTGCAGTCGCGCCGTT it is -0.556; for TTGCTGAGGAGGGCCATCGAGT it is -1.36. Still for that read-out and setting: the same measure for TTCGGGTTTGCTCTGTCGGTAA: -0.662; for TACGTGGACAACAACCGGCCAT: -0.35. The same measure, in the same setting: the figure for TTGTGCACAAGGACCAGACGGT is 0.172; for TTGGGAATGTTGTCGTTCCTTG it is -0.237; for TAACAGGTTTCAGTGTCTGTAA it is -0.596. On to TACATATTTACAAAAATGCTTT, for which the sensor-assay potency score (higher = more potent) is -1.06.

Regarding TTGCTCTGTCGGTAACAGGTTT, the sensor-assay potency score (higher = more potent) was -1.05.

A further assay has as its target WRB. Described as above. Conditions: shRNA.
For TTACAGACTAAAATCCAACAGG, the sensor-assay potency score (higher = more potent) is -0.429. Same read-out and setting: the figure for TCACATTTCGTACAGATCGAGG is -1.13; for ATATCTGGCAAACTCGTCCATC it is -0.952; for TCGTCCATCATGTTGACTGTGG it is -0.317. On the same count and under the same terms, the figure for TTAAATACAAAACACAAGTTGA is -0.499; for TAATACTATACAACTCTTGCTC it is 0.423; for TTGGCTAATTGAGCTGTCCGAG it is -0.552. Regarding TAGTGTTGTTCTTTTAACCATA, the sensor-assay potency score (higher = more potent) was -0.891. Same read-out and setting: the same measure for TACTATACAACTCTTGCTCAAC: -0.82; for TTGAGCTTATCCGTCATCTTGT: 0.602. The same measure, in the same setting: the figure for TTGCATCCAAACACGAAGCTGA is 0.58; for TTATCTTGGCTAATTGAGCTGT it is -0.0399.

Values taken from the OligoGym collection.
Note: reference of the scale not given here.
